How the values were obtained:
Type in all cases: functional
Plasmodium falciparum [1] = assay: GSK_TCMDC: Inhibition of Plasmodium falciparum 3D7 in whole red blood cells, using parasite LDH activity as an index of growth. Test compounds present at 2uM
Plasmodium falciparum [2] = assay: GSK_TCMDC: Inhibition of Plasmodium falciparum Dd2 in whole red blood cells, using parasite LDH activity as an index of growth. Test compounds present at 2uM
HepG2 = assay: GSK_TCMDC: Percent inhibition of human HepG2 cell line. Test compounds present at 10uM.

SMILES | Inhibition (Plasmodium falciparum [1]) [%] | Inhibition (Plasmodium falciparum [2]) [%] | Inhibition (HepG2) [%]
Cc1cc(=NN=Cc2ccc(F)cc2)c2cccc(C)c2[nH]1 | 100 | 99 | 7
O=C(Cn1c(CCc2cccc(F)c2F)nc(=O)c2cccnc21)N(Cc1ccc(-c2ccc(C(F)(F)F)cc2)cc1)C1CCN(C2CCSCC2)CC1.O=C(O)C(O)C(O)C(=O)O | 100 | 63 | 49
NS(=O)(=O)c1ccc(CNc2ccc3ncc(-c4ccc(OC(F)(F)F)cc4)n3n2)cc1 | 97 | 99 | 10
Cc1ccc(C(=O)Nc2ccc(Nc3ccnc4cc(-c5ccccn5)ccc34)cc2O)cc1.Cl | 100 | 100 | 100
Cc1cc(NC(=O)NCCN2CCC(NC(=O)c3ccc(Cl)cc3)CC2)c2ccccc2n1 | 90 | 54 | 0
Cc1cc(N2CCCC2=O)ccc1-c1ccc(C(=O)N2CCC(Oc3cccc(Cl)c3)CC2)cc1 | 99 | 98 | 34
O=C(O)C(F)(F)F.O=S(=O)(NCCN1CCCC1)c1cccc(-c2cccc(CNCc3ccccc3)c2)c1 | 97 | 73 | 32
COc1ccc(CNCCCCCCNCCc2ccc(Cl)cc2)cc1OC.Cl | 96 | 0 | 21
CCCc1ccc(S(=O)(=O)NC2CCN(c3ccnc(Nc4ccc(OC)cc4)n3)C2)cc1 (stereo not given) | 89 | 45 | 42
O=C(N/C=N/c1cc([N+](=O)[O-])c(-c2ccncc2)n1-c1ccccc1)c1cccc(O)c1 | 100 | 56 | 2
Cc1cc2ncn(-c3nccc(NCc4cccnc4)n3)c2cc1C.O=C(O)C(F)(F)F | 99 | 98 | 0
COc1cc(Cc2cnc(N)nc2N)ccc1OCc1ccc(-c2csnn2)cc1 | 97 | 0 | 33
COc1ccc(NC(=O)N2CCCN(CCCCCNC(=O)/C=C/c3ccc(C(F)(F)F)cc3)CC2)cc1Cl | 93 | 0 | 21
Cc1cc(N[C@@H](Cc2ccccc2)C(=O)NCCOc2ccccc2)nc(NCCc2ccc(F)cc2)n1.O=C(O)C(F)(F)F | 99 | 86 | 5
Cc1ccc(CNC(=O)c2cc3c(=O)n4ccccc4nc3n(CCCN3CCOCC3)c2=N)cc1 | 92 | 5 | 21
Cc1nc(C)c(-c2ccc(C(=O)c3ccc(Cl)cc3)cc2)c(O)c1Cl | 98 | 95 | 0
CCCCNCc1ccc(-c2nc(CN(Cc3ccc(Cl)c(Cl)c3)S(=O)(=O)c3ccc(NC(C)=O)cc3)cs2)cc1.O=C(O)C(F)(F)F | 96 | 20 | 30
Cc1ccc(C(NC(=O)Cc2ccccc2)c2ccc3cccnc3c2O)cc1 (stereo not given) | 94 | 77 | 47
O=C(NCCCN1CCN(c2cccc(Cl)c2)CC1)c1ccc(-c2nc3cc(Cl)c(Cl)cc3[nH]2)c(F)c1 | 100 | 72 | 3
O=C(/C=C/c1ccc(-c2ccccc2)cc1)NCCCCCN1CCC(c2c[nH]c3ccccc23)CC1 | 97 | 23 | 91

SMILES | Inhibition (Plasmodium falciparum [1]) [%] | Inhibition (Plasmodium falciparum [2]) [%] | Inhibition (HepG2) [%]
O=C(Nc1ccc(Cl)cc1)Nc1cccc(-c2ccc(-c3nc4cc(F)ccc4[nH]3)cc2)c1 | 100 | 99 | 73
Cc1cccc2nc(-c3ccc(-c4ccc(CN5CCC(CCN6CCCCC6)CC5)cc4)cc3)[nH]c12.O=C(O)C(F)(F)F | 100 | 100 | 99
COc1ccc(O)c(Cc2cnc3nc(N)[nH]c(=O)c3c2C)c1.CS(=O)(=O)O | 96 | 6 | 30
O=C1C(c2ccccc2)=C(Nc2cccc(OC(F)(F)C(F)F)c2)c2ccccc21 | 96 | 96 | 0
CN1CCN(S(=O)(=O)c2cccc(Nc3nccc(N(C)c4ccc5c(c4)nc(NC(=O)c4cccs4)n5C)n3)c2)CC1 | 99 | 59 | 25
O=C(NCCCCCN1CCC(c2c[nH]c3ccccc23)CC1)Nc1cccc(Br)c1 | 84 | 0 | 39
O=C(O)C(F)(F)F.OCCN1CCN(Cc2ccc(-c3ccc(-c4nc5cc(F)ccc5[nH]4)cc3)cc2)CC1 | 100 | 99 | 33
Cc1[nH]c(C)c(-c2ccc(OCc3ccccc3C(F)(F)F)nc2)c(=O)c1Br | 98 | 97 | 35
CCCCNC(=O)[C@H](Cc1ccccc1)NC(=O)c1ccc(O)c(-c2ccc(Cl)c(Cl)c2)c1 | 98 | 97 | 0
COc1cc(C(=O)Nc2nc3ccccc3[nH]2)ccc1OCC(=O)Nc1cccc(C(F)(F)F)c1 | 100 | 33 | 33
CC(C)N1CCN(C(CN2CCN(CCCOc3ccc(-c4ccccc4)cc3)CC2)c2ccc(F)cc2)CC1.Cl (stereo not given) | 100 | 100 | 100
Cc1[nH]c2ccccc2c1C(=O)C(C)Sc1nnc(-c2ccccc2F)o1 (stereo not given) | 99 | 99 | 24
O=C(NCCc1cccc(Cl)c1Cl)c1cnc(N2CCN(c3ccncc3)CC2)c(Cl)c1.O=C(O)C(F)(F)F | 100 | 99 | 47
O=C(Nc1ccc(C(F)(F)F)cc1)c1ccc(S(=O)(=O)NC2CCN(CC3CCCCC3)C2)cc1.O=C(O)C(F)(F)F (stereo not given) | 99 | 16 | 33
CCNc1cc(C(=O)N[C@@H](Cc2ccccc2)[C@H](O)CNC(C)(C)CCCC(C)C)cc(N2CCCC2=O)c1.O=CO | 100 | 81 | 0
FC(F)(F)c1ccc2[nH]ccc(=NN=Cc3cccc(Cl)c3)c2c1 | 97 | 2 | 0
Cc1ccccc1OCC(=O)Nc1ccc(-c2nc3cc4ccccc4cc3[nH]2)cc1 | 100 | 51 | 24
CS(=O)(=O)N(c1ccccc1)c1cc(C(=O)N[C@@H](Cc2ccccc2)[C@H](O)CNC2CCCCC2)cc(N2CCCC2=O)c1 | 100 | 97 | 8
CC(C)[C@H](NC(=O)c1ccc(O)c(-c2ccc(Cl)c(Cl)c2)c1)C(=O)NC1CCCCCC1 | 99 | 99 | 0
Cc1ccc(Nc2ccnc(Nc3ccc(F)c(Cl)c3)n2)cc1O.Cl | 100 | 52 | 9

SMILES | Inhibition (Plasmodium falciparum [1]) [%] | Inhibition (Plasmodium falciparum [2]) [%] | Inhibition (HepG2) [%]
CCN(CC)c1ccc(NC(=S)NC2CCN(CCCCCNC(=O)/C=C/c3ccc(Cl)c(Cl)c3)CC2)cc1 | 100 | 58 | 16
CCC(C)NS(=O)(=O)c1ccc2nc(Nc3cccc(SC)c3)n(C(C)C(C)C)c2c1 (stereo not given) | 94 | 70 | 0
COc1ccc(-c2cccc(NC(=O)c3cccs3)c2)cc1CN1CCCN(C)CC1.O=C(O)C(F)(F)F | 100 | 30 | 17
CC(CN)OCn1cnc2c(N)ncnc21.Cl (stereo not given) | 95 | 3 | 17
O=C(Nc1cccc(C(F)(F)F)c1)NC1CCN(c2ccnc3ccccc23)C1.O=C(O)C(F)(F)F (stereo not given) | 100 | 69 | 23
Cc1cc(NCCC(=O)NCCOc2ccccc2)nc(NCCOc2ccccc2)n1.O=C(O)C(F)(F)F | 92 | 20 | 8
O=C(O)C(F)(F)F.c1ccc(CNCc2ccc(-c3cccc(-c4nc5ccccc5[nH]4)c3)cc2)cc1 | 100 | 78 | 55
Cc1cc(Nc2ccccc2)nc(Nc2ccccc2)n1 | 96 | 74 | 0
CCCN1CC[C@@H](CCCc2ccnc3ccc(O)cc23)[C@@H](CC)C1.Cl | 93 | 14 | 10
COCC(C)n1c(SC(C)C(=O)Nc2cc([N+](=O)[O-])ccc2Cl)nc2ccccc2c1=O (stereo not given) | 95 | 94 | 0
O=C(Nc1cccc(-c2ccc(CN3CCCC3)cc2)c1)c1cccc(F)c1.O=C(O)C(F)(F)F | 99 | 17 | 20
CCN(CCCN1CCCCC1)c1cc(C)nc(Nc2ccc(Cl)cc2)n1.Cl | 100 | 82 | 23
COc1cccc(NC(=O)N2CCOC(CCN3CCC4(CCc5ccccc54)CC3)(c3ccc(Cl)c(Cl)c3)C2)c1 (stereo not given) | 94 | 72 | 97
O=S1(=O)NC2(CCN(CCc3ccc(Cl)cc3)CC2)Nc2cc(F)cc(F)c21 | 86 | 5 | 7
Cl.O=c1nc(NCCCNCc2cc3c(Cl)cc(Cl)cc3[nH]2)[nH]c2ccccc12 | 91 | 4 | 10
O=C(C=Cc1ccccc1)Nc1ccc(C#CC=Cc2ccc(NC(=O)C=Cc3ccccc3)cc2)cc1 | 100 | 3 | 26
Cc1ccccc1CNc1nccc(NCCC(=O)Nc2ccccc2)n1.O=C(O)C(F)(F)F | 90 | 15 | 16
N#Cc1cccc(NC(=O)Nc2cccc(OC3CCN(Cc4ccccc4)CC3)c2)c1.O=C(O)C(F)(F)F | 100 | 48 | 5
Brc1cc(Br)c2c(c1)C(NCCCNC1CCNc3c(Br)cc(Br)cc31)CCN2 (stereo not given) | 98 | 25 | 18
COc1cccc(NC(=O)c2ccc(NCCCN3CC(C)CC(C)C3)c([N+](=O)[O-])c2)c1 (stereo not given) | 100 | 68 | 14

Source: ChEMBL document CHEMBL1157539, “Thousands of chemical starting points for antimalarial lead identification” (Nature, 2010)
